ChEMBL document CHEMBL3433997, “St. Jude Leishmania screening dataset” (2016)

Target: Glucose transporter (Leishmania mexicana) (UniProt O61059)
Assay: ST_JUDE_LEISH: Cytotoxicity at 2uM final concentration against transgenic Leishmania Mexicana promastigotes LmGT2 that are glucose transport deficient and complemented with the L. Mexicana glucose transporter 2. Activity is measured by DNA content using SYBR green in vitro
Type: functional

Compound | inhibition [%]
O=C(Nc1ccc(Oc2ccccc2)cc1)N1CCC(CCN2CCC(c3c[nH]c4ccccc34)CC2)CC1 | 5.21
CS(=O)(=O)CCNCc1nc(-c2ccc3ncnc(Nc4ccc(OCc5ccccc5)c(Cl)c4)c3c2)cs1 | 2.9
CCCC[C@H](NC(=O)O[C@H](COc1ccc(OCc2ccccc2)cc1)C(C)(C)C)C(=O)C(=O)Nc1cc[nH]n1 | 1.64
Cc1nc2nc(N)nc(N)c2c(C)c1Cc1ccc(C(N)=O)cc1 | 0.21
Oc1ccccc1N1CCN(c2ccc(-c3nc4ccccc4[nH]3)cn2)CC1 | 0.57
Cc1nc(-c2nc(NCCc3c(C)noc3C)ncc2-c2ccsc2)sc1C | 2.5
O=C(Nc1cccc([N+](=O)[O-])c1)Nc1ccc(Cl)c(C(F)(F)F)c1 | 0.73
CN1CCN(Cc2c(O)ccc3c(=O)c(Oc4ccc(C(C)(C)C)cc4)c(C(F)(F)F)oc23)CC1 | 46.6
CC(C)Oc1cc2c(cc1NS(=O)(=O)c1ccc(-c3cccs3)cc1)CCN(C)CC2 | 1.94
COc1ccc(-c2cc(C(=O)N[C@@H](CC3CCCCC3)C(=O)NC3CCCc4ccccc43)ccc2O)cc1 (some centres undefined) | 1.1
COc1ccc(Nc2nccc(NCC(O)c3ccc(C(F)(F)F)cc3)n2)cc1 (centres undefined) | 2.61
Cc1ccc2ncc(Cl)c(CCN3CCC(NCc4ccc5c(n4)NC(=O)CS5)CC3)c2n1 | 2.85
COCC(=O)Nc1nc2ccccc2[nH]1 | 2.36
COc1ccc2ncc(F)c(CCN3CCC(CNCc4cccc5c4OCO5)CC3)c2n1 | 3.27
NS(=O)(=O)c1cccc(-c2ccc3c(O)ncnc3c2)c1 | 5.44
N=C(N)NC(=O)Nc1ccc(Cl)c([N+](=O)[O-])c1 | 0.37
CC(C)(C)c1ccccc1SC1=C(O)CC2(CCNCC2)OC1=O | 1.29
Cc1cc(N[C@@H](Cc2ccccc2)C(=O)Nc2ccccc2)nc(NCCN2CCCC2)n1 | -2.29
O=C(NCC1CCN(Cc2cccc(C(F)(F)F)c2)C1)c1cc(-c2cccc(Cl)c2)cs1 (centres undefined) | -3.57
Oc1cccc(Nc2nc(NCc3ccccc3)c3ccccc3n2)c1 | 11.8

Compound | inhibition [%]
Fc1ccc(C=NN=c2cc[nH]c3ccccc23)cc1 | 8.73
N=C(N)NN=Cc1c[nH]c2ccc(-c3ccccc3)cc12 | 1.34
O=C(Nc1nc2cc(S(=O)(=O)NCc3ccc(Cl)c(Cl)c3)ccc2n1CCCN1CCCC1)c1ccc(Cl)cc1 | 3.04
O=C(Nc1ccc(-c2cccc(-c3nc4ccccc4[nH]3)c2)cc1)Nc1ccsc1 | -0.62
COc1cccc(C2CCN(CCN3CCC(NC(=O)c4ccc(-c5ccc(C(F)(F)F)cc5)cc4)CC3)CC2)c1 | 6.6
COc1ccc(CNCc2cccc(-c3cccc(-c4nc5cc(F)ccc5[nH]4)c3)c2)cc1 | -0.04
CCOc1cccc(C(=O)Nc2cccc(CN3CCCN(Cc4cccc(O)c4)CC3)c2)c1 | 3.26
Cc1nnc2c(NC(=O)NC(C)C)cc3cc(-c4ccc(CN5CCCCC5)cc4)ccc3n12 | 11
CC(C)c1ccc(CN2CCC(NC(=O)c3ccc(-c4cccc(F)c4)s3)CC2)cc1 | -0.6
Cn1cncc1C(=O)Nc1ccc(-c2cccc(-c3nc4cc(F)ccc4[nH]3)c2)cc1 | 4.7
Cc1cc(N2CCCC2)nc(Nc2ccc(NC(=O)Nc3ccccc3)cc2)n1 | 3.63
CCc1ccc(C2CCN(CCCCNC(=O)c3ccc(NC(=O)c4ccc(Cl)cc4)cc3)CC2)c(OCC(=O)OC)c1 | 1.25
CCNc1cc(C(=O)N[C@@H](Cc2cc(F)cc(F)c2)[C@H](O)CNCc2cccc(C(F)(F)F)c2)cc(N2CCCCS2(=O)=O)c1 | -1.62
COc1ccc(-c2cccc(CNCc3ccc(F)cc3)c2)cc1S(=O)(=O)NCCN1CCCC1 | 6.87
NCC1CCCN1Cc1ccc(-c2ccc(-c3nc4cc(C(F)(F)F)ccc4[nH]3)cc2)cc1 (centres undefined) | 1.46
CC(C)CNC(=O)c1ccc(-c2cccc(CN3CCC(N4CCCC4)CC3)c2)nc1 | 1.53
Cc1nn(CCOC(=O)NC(NCC2COc3ccccc3O2)C(Cl)(Cl)Cl)cc1[N+](=O)[O-] (centres undefined) | -1.73
O=C(/C=C/c1ccc(Cl)c(Cl)c1)NCCCCCN1CCCC(C(=O)Nc2ccc(Cl)cc2)C1 (centres undefined) | 2.58
CC(Cl)=CCc1c(C)nc2c(ccc3ccccc32)c1O | 3.58
